# Shown are actives, neighbours in structure and some others; about 16% of the full set was active somewhere.
# TDP1 block: qHTS Assay for Inhibitors of Tyrosyl-DNA Phosphodiesterase (TDP1) | Tyrosyl-DNA phosphodiesterase 1 (Homo sapiens), Q9NUW8 | recombinant TDP1, AlphaScreen DNA substrate cleavage | Potency, µM (titrated, usually from 130 µM), for the others: at the top dose activity change, negative = inhibition, actives largely listed as inhibitors | 0.28% of 350,000 active | AID 485290, 2010; also: potency is read from the fitted curve at half-maximal effect; % is scaled to controls: 0 for no effect and ±100 for the full control effect; nearly all actives have a fitted effect of over 40% in size
# Target sequence (Q9NUW8 whole entry, looked up): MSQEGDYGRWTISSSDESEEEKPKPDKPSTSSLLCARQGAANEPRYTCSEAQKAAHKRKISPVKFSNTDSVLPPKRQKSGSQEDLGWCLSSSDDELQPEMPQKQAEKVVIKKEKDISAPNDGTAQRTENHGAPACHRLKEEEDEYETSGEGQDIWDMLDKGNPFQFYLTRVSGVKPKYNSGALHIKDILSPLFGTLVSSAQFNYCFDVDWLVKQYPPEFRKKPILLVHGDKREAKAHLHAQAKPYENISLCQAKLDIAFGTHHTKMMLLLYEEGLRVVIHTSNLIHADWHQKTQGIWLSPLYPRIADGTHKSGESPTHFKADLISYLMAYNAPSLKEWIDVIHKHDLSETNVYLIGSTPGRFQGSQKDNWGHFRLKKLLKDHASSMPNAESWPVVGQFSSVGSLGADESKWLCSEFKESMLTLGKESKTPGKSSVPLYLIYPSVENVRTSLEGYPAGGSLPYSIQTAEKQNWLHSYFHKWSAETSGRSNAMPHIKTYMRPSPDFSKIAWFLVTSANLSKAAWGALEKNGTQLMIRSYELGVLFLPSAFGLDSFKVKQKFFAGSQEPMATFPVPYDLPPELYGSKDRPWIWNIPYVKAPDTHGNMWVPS
#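 Recombinant human Tdp1 (E. coli-expressed, 1 nM final) preincubated with compounds 15 min at room temperature, then 5'-biotin/3'-phosphotyrosine-FITC DNA substrate (15 nM final) added for 5 min. AlphaScreen beads (10 ug/ml final) added 10 min; cleavage lowers signal.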
# uPA surface inh: qHTS for Inhibitors of Cell Surface uPA Generation; 0.31% of 330,000 active; AID 540303, 2011; Potency, µM (highest dose often 38.3 µM), for the others: at the top dose activity change, negative = inhibition, hits mostly inhibitors; cell surface uPA generation assay, qHTS; active = well fitted inhibition curve with a large enough effect; inconclusive = small, poorly fitted or top-dose-only effect; inactive = no such curve, though single readings can be large or run the other way; tested in mouse RAW 264.7 cells; also: potency is read from the fitted curve at half-maximal effect; % is scaled to controls: 0 for no effect and ±100 for the full control effect; nearly all actives have a fitted effect of over 55% in size
# miR-21 reporter: qHTS Assay for Modulators of miRNAs and/orActivators of miR-21 | HeLa miR-21 FLuc reporter, luciferase, 48 h | AID 2288, 2010 | Potency, µM (highest dose often 38.3 µM), inactives show top-dose activity change, positive = activation, hits mostly activators | 340,000 tested, under 10 active;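 also: % of control where 0% means no effect; miR-21 action dims this reporter so a rising signal means less miR-21 action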
#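 Compounds were titrated across several concentrations (up to approximately 40 uM) and incubated 48 hours with HeLa miR-21-FLuc reporter cells (miR-21 target sequence downstream of FLuc, endogenous miR-21). Readout was firefly luciferase luminescence after lytic detection reagent.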
# DT40 TDP1 CPT: qHTS for Inhibitors of human tyrosyl-DNA phosphodiesterase 1 (TDP1): qHTS in cells in presence of CPT. Potency, µM (doses to about 46.2 µM), for inactives: at the top dose activity change, negative = growth inhibition, usual class: inhibitors. 12% of 420,000 active. chicken DT40 Tdp1-/-;hTDP1 cells + 20 nM CPT, ATP luminescence, 48 h; also: potency is read from the fitted curve at half-maximal effect; % is scaled to controls: 0 for no effect and ±100 for the full control effect; nearly all actives have a fitted effect of over 55% in size
#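 Chicken DT40 Tdp1-/- cells stably complemented with human TDP1 were seeded at 400 cells/well in medium containing 20 nM camptothecin, exposed to pin-transferred compounds, and grown at 37 °C for at least 48 hr. Viability was read as ATP luminescence.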
# DT40 TDP1 no CPT: qHTS for Inhibitors of human tyrosyl-DNA phosphodiesterase 1 (TDP1): qHTS in cells in absence of CPT; DT40 Tdp1-/- hTDP1 cells, no CPT, ATP luminescence, 48 h; Potency, µM (titrated, usually from 46.2 µM), for the others: top-dose activity change, negative = growth inhibition, hits mostly inhibitors; 15% of 420,000 active; AID 686978, 2013; also: potency is read from the fitted curve at half-maximal effect; % is scaled to controls: 0 for no effect and ±100 for the full control effect; nearly all actives have a fitted effect of over 55% in size
#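 Growth kinetics read by CellTiter-Glo luminescence after ≥48 hr at 37 °C. Cells: DT40 Tdp1-/- stably carrying human TDP1, 400 per well, compound exposure in the absence of CPT (DMSO vehicle).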
# Active calls of the source: *; ? = inconclusive; nt = not tested or not shown; [ ] = another dose, or the depositor's remark. Unless noted, calls follow the shape of the dose curve; as a rule, active = well fitted curve in the direction sought with a large enough effect; inconclusive = small, poorly fitted or top-dose-only effect, or another doubt; inactive = no such curve, though single readings can be large; an effect the other way counts as inactive or inconclusive.
SMILES,TDP1 block,uPA surface inh,miR-21 reporter,DT40 TDP1 CPT,DT40 TDP1 no CPT
Cc1cccc(-c2nc3c(C#N)c[nH]n3c2NC2CCCCC2)c1,6%,nt,9%,?,21µM*
Cc1ccc(CNC(=O)CCNC(=O)N2CCn3c2nc2ccccc23)cc1,1%,2%,-4%,-22%,?
O=C(O)c1cc([N+](=O)[O-])ccc1NCCCc1ccccc1,4%,-2%,nt,?,?
Cc1ccc(CNC(=O)c2ccc(CSCc3ccc(Cl)cc3)o2)cc1,3%,nt,10%,?,16µM*
CCOC(=O)C1=NN(C(=O)c2ccccc2)C(O)(c2ccc(C)cc2)C1 (configuration not stated),8%,2%,-48%,?,26µM*
CN(C)c1ccc(/C=C2\C=Cc3cc(N)ccc32)cc1,nt,nt,nt,?,11µM*
O=C1Nc2ccccc2N(C(=O)c2c(F)cccc2F)C1c1nc2ccccc2[nH]1 (configuration not stated),nt,nt,nt,?,-30%
CCC(C)OC(=O)/C(C#N)=C/c1ccc(-c2ccc(Br)cc2)o1 (configuration not stated),-9%[12.3 µM],nt,2%,?,?
CSc1nc(Cl)c(C#N)c(-c2ccc(C)cc2)n1,6%,-5%,-5%,9.2µM*,?
COc1cc(-c2nnc(SCc3c(F)cccc3Cl)o2)cc(OC)c1OC,3%,-3%,-14%,?,26µM*
O=C(O)Cc1ccc(-c2ccccc2-c2ccccc2)cc1,3%,6%,0%,15µM*,21µM*
Cc1nc2ccccc2c(=O)n1-c1ccc(NC(=O)c2ccccc2[N+](=O)[O-])cc1,3%,nt,3%,?,23µM*
Cc1ccc(NS(=O)(=O)c2ccc3c(c2)NC(=O)C(C)C(=O)N3)cc1C (configuration not stated),nt,-6%,-2%,?,18µM*
Cc1onc(-c2ccccc2)c1CNC(=O)Nc1ccc(C(F)(F)F)cc1,-3%,6%,?,?,16µM*
Cc1cc(C)nc(NC(=O)c2cccc(Br)c2)n1,nt,-2%,-6%,26%,?
Cc1cc(C)nc(NC(=O)c2ccc(OC(C)C)cc2)n1,1%,-2%,-12%,-19%,-20%
COc1cc(SC)ccc1C(=O)Nc1ccc(OCC(=O)N2CCOCC2)cc1,0%,?,-11%,-7%,?
COc1ccc(S(=O)(=O)NN(C)C)cc1N(C)S(=O)(=O)c1ccc(Cl)cc1,3%,25%,-8%,4%,12%
COC(=O)[C@@]12C[C@@H](CC(=O)NCc3cccc4ccccc34)C(=O)N(Cc3cccc4ccccc34)C1=CCC(C)(C)C2,nt,nt,nt,18µM*,?
COc1ccc(CN(C(=O)Nc2cccc(OC)c2)C2CCN(C(C)=O)CC2)cc1,-4%,nt,-2%,-13%,-16%
O=C(O)C1CC(=O)N(c2ccc3c(c2)OCCO3)C1 (configuration not stated),3%,2%,-3%,13µM*,13µM*
C#CCN(CC=C)C(=O)C1CCC(=O)N(CCCc2ccccc2)C1 (configuration not stated),nt,-11%,-8%,-11%,-4%
O=C(COc1ccccc1)N1CCCC1,6%,6%,0%,-2%,2%
CSc1ncc(Cl)c(C(=O)C(C#N)c2nc3c(C)cc(C)cc3c(=O)[nH]2)n1 (configuration not stated),8%,-4%,-5%,?,26µM*
O=C(NCc1ccccc1)c1cccc(COc2ccccc2Cl)c1,-6%,-1%,-50%,-15%,-24%
SMILES,TDP1 block,uPA surface inh,miR-21 reporter,DT40 TDP1 CPT,DT40 TDP1 no CPT
c1csc(-c2nc3ccccn3c2NC2CCCCC2)c1,5%,-3%,-4%,?,?
CCCn1c(N)c(C(=O)COC(=O)CNC(=O)c2ccc(C)c(C)c2)c(=O)n(C)c1=O,1%[56.1 µM],2%,nt,-1%,-14%
CCC(C)NC(=O)c1ccc(CSCc2ccccc2Cl)o1 (configuration not stated),nt,0%,-9%,?,?
Cc1cc(C)c(NC(=S)NC(NC(=O)c2ccccc2)C(Cl)(Cl)Cl)c(C)c1 (configuration not stated),8%,-4%,?,?,5.8µM*
CC1CCC(C(C)C)C(=O)/C1=C/c1ccc(N)cc1 (configuration not stated),nt,-3%,-38%,15µM*,13µM*
CCC(C(N)=O)c1ccccc1 (configuration not stated),-7%[56.1 µM],nt,nt,2%,3%
CC(NC(=O)COC(=O)COc1ccc(Cl)cc1)c1ccccc1 (configuration not stated),1%,5%,nt,3%,1%
O=c1cnc2ccccc2n1Cc1ccccc1,nt,nt,nt,-8%,?
CCS(=O)(=O)NCCc1sc2nc(-c3ccc(OC)cc3)nn2c1C,0%,nt,6%,?,21µM*
Cc1ccc(S(=O)(=O)NC(C)(C)CN2CCC(Cc3ccccc3)CC2)cc1,nt,?,25%,16µM*,18µM*
N#C/C(=C/c1ccc(N2CCOCC2)o1)c1ccc(Cl)cc1,13%,-29%,22%,?,15µM*
CN(c1ccccc1)c1ccc(/C=C/[N+](=O)[O-])cc1,5%,-5%,?,23µM*,21µM*
Cc1ccc(C(=O)N/N=C(\CC(C)C)c2ccccc2)cc1,?,-1%,-51%,?,21µM*

# Assay outcomes from PubChem BioAssay.
